# This is a sample that favours compounds with a hit; in the whole collection about 3.5% have one here.
# FBW7 activator = activators of human E3 ligase FBW7; normalized activity (activation), % at 26.1 µM; AlphaScreen FBW7–phospho-cyclin E peptide binding, activator screen; actives 0.13% (n = 650,000); Q969H0; in the data active means normalized activity above about 1.9%;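 further: purified mutant Fbw7 with reduced substrate affinity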
# Target sequence (Q969H0 whole entry, looked up): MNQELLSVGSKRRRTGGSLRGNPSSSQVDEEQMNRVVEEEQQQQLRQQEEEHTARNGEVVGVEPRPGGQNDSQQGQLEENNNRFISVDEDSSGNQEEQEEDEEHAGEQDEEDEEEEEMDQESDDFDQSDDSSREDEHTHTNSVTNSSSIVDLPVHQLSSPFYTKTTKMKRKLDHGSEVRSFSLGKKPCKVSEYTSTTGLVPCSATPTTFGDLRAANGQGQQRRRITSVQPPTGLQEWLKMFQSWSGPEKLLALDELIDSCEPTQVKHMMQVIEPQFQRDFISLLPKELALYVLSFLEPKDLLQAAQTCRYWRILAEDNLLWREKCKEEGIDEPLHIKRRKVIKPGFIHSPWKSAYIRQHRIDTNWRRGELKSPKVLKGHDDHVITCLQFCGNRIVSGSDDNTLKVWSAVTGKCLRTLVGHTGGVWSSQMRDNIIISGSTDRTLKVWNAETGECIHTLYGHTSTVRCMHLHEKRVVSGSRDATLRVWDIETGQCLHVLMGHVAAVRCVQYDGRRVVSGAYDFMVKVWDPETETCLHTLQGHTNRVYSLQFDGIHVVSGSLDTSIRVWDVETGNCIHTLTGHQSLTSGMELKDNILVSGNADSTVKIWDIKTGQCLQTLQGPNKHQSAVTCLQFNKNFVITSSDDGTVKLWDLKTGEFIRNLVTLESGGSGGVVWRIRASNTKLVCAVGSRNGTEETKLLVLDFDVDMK
# MITF inh = human MITF inhibition, primary screen; O75030; AlphaScreen MITF homodimerization, bead proximity signal; inhibition, % at 2.6 µM; actives 0.91% (n = 650,000); in the data active means inhibition above about 50%;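 further: 0% = vehicle wells with protein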
# TEAD-YAP block = TEAD-YAP interaction inhibition. actives 1.4% (n = 640,000). HEK-TIYL cells, TEAD-Gal4/YAP UAS-luciferase luminescence. inhibition, % at 9.12 µM; in the data active means inhibition above about 32%;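 further: 0% = median of test compound wells and 100% = reference inhibitor wells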
# GPR151 activ = activators of human GPR151; Q8TDV0; PathHunter beta-arrestin GPR151 cells, luminescence; activation, % at 11.2 µM; actives 1% (n = 650,000); AID 1508602; in the data active means activation above about 4.9%;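 further: 0% = median of compound wells and 100% = cells with positive control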
# MITF confirm = human MITF inhibition, confirmation; shares compounds with MITF inh; AlphaScreen MITF homodimerization, biotin/His-MITF beads; inhibition, % at 2.6 µM; actives 16% (n = 4,700); AID 1259372;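 active means inhibition above a cutoff derived from the DMSO control wells, cut at about 28% in these data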;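 further: 0% = MITF dimer wells with DMSO only; inhibitors lower the bead chemiluminescence by keeping MITF from dimerizing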
# AS interf ctr = counter-screen: compounds optically interfering with AlphaScreen; AID 1259376; LysRS AlphaScreen counterscreen, signal interference, triplicate; actives 7.6% (n = 4,700); inhibition, % at 2.6 µM; shares compounds with MITF inh;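 active means inhibition above a cutoff derived from the DMSO control wells, cut at about 30% in these data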
# * = called active by the depositor; nt = not tested or not shown.
SMILES,FBW7 activator,MITF inh,TEAD-YAP block,GPR151 activ,MITF confirm,AS interf ctr
CCSc1nc2ccc(NC(=O)c3ccccc3C(=O)O)cc2s1,0,2,-47,1,nt,nt
CCc1ccc(CN2CCN(Cc3ccco3)CC2)cc1,0,71*,-5,1,12,21
CCC(C)(C)c1ccc(OCCOCCn2cncn2)c(Cl)c1,0,67*,8,2,0,3
COc1cccc(C(=O)N2CCN(Cc3ccc(OC)c(OC)c3)CC2)c1,0,61*,3,1,-2,-4
Cc1c(O)ccc(C(=O)CN2CCN(c3ccccc3)CC2)c1O,0,8,-1,0,nt,nt
COc1cccc(C=O)c1OCCCCN1CCN(C)CC1,0,66*,8,1,-2,1
O=C(NCc1cccs1)C1CCC(CNc2c(N3CCCC3)c(=O)c2=O)CC1 (configuration not stated),0,13,6,0,nt,nt
COc1ccc2c(c1)C(C)CC(C)(C)N2C(=O)NC1CCCCC1 (configuration not stated),1,17,-22,-1,nt,nt
Cc1cn2c3c(=O)n(C)c(=O)n(C)c3nc2n1CCc1ccccc1,0,55*,10,-1,-4,16
CSc1ccc(CN2CCN(C(=O)C(c3ccccc3)c3ccccc3)CC2)cc1,0,53*,-3,-2,0,0
COc1ccc(NC(=S)NCC(c2ccco2)N2CCCC2)cc1 (configuration not stated),0,6,2,-1,nt,nt
CN(C(=O)c1ccc(C(C)(C)C)cc1)c1nnc(-c2cccnc2)s1,0,-4,-1,-1,nt,nt
COc1ccc(CN2CCN(Cc3ccc(OC)c(Br)c3)CC2)cc1,0,62*,10,0,14,-3
CCCCNS(=O)(=O)c1ccc(S(=O)(=O)NC(C)c2cccs2)cc1 (configuration not stated),0,56*,4,1,6,6
CCCCOc1ccc(NC(=O)C(=O)NC)cc1,1,19,-8,-1,nt,nt
COc1cc(CN2CCN(c3ccccc3)CC2)cc(OC)c1OC,0,43,2,-1,nt,nt
COc1cc(-n2c(C)nc3cc(C(=O)NCc4ccc5c(c4)OCO5)ccc32)cc(OC)c1OC,0,0,-15,-1,nt,nt
O=S(=O)(Nc1ccc(F)cc1)c1cccc2ccccc12,1,0,11,1,nt,nt
O=C(Nc1nc2ccc(Cl)cc2s1)c1cccc(Oc2ccccc2)c1,0,74*,-1,1,1,7
Cc1ccccc1-n1nc2c(c1NC(=O)c1ccc(S(=O)(=O)N3CCCC3)cc1)CSC2,0,-6,-18,0,nt,nt
COc1ccc2cc(C#N)c(NCCNS(=O)(=O)c3ccccc3)nc2c1,0,-1,3,0,nt,nt
Cc1cccc(-c2nc3ccccc3c(=O)n2NC(=O)c2ccc(Br)cc2)c1,0,2,1,1,nt,nt
O=C(NC1CCCCCC1)c1ccc(Cn2c(=S)[nH]c3ccc(Br)cc3c2=O)cc1,0,-2,-11,-1,nt,nt
COC(=O)C1=C(c2ccccc2)NC(=S)NC1c1ccc(OC)c(OC)c1 (configuration not stated),0,8,-17,0,nt,nt
c1ccc(CN2CCC(NCc3ccc(-n4ccnc4)cc3)CC2)cc1,0,51*,3,3,11,17
SMILES,FBW7 activator,MITF inh,TEAD-YAP block,GPR151 activ,MITF confirm,AS interf ctr
COc1cc(OC)c(OC)cc1CN1CCN(Cc2cccn2C)CC1,-1,63*,-4,-1,13,18
CC(C)N=C(N)Cn1cnc2c1c(=O)n(C)c(=O)n2C,0,0,-2,-1,nt,nt
CCn1c(SCC(=O)Nc2nnc(C)s2)nnc1-c1cccnc1,0,5,8,0,nt,nt
CC(/C=C1\Sc2ccccc2N1C)=C(C#N)C#N,0,16,3,1,nt,nt
COc1cccc(CN2CCN(C3CCC(C)CC3)CC2)c1 (configuration not stated),0,70*,-8,0,-5,-2
COc1cc(C)cc2oc(=O)cc(-c3ccccc3)c12,0,-2,6,0,nt,nt
CCOC(=O)CNC(=O)Cn1nc(-c2ccc(F)cc2)ccc1=O,0,16,5,-1,nt,nt
COc1ccc(CN2CCN(C(=O)c3cccc(Cl)c3)CC2)c(OC)c1,0,54*,1,1,5,16
CC1CCCC(N2CCN(Cc3cccc(Cl)c3)CC2)C1 (configuration not stated),0,67*,-5,1,1,-6
COc1cccc(C(=O)N2CCN(Cc3ccncc3)CC2)c1,0,68*,-3,-1,15,17
O=S(=O)(Cc1ccccc1)N1CCN(Cc2ccccc2Cl)CC1,0,92*,5,1,11,11
S=C(NC1CCCCC1)N1CCN(Cc2ccco2)CC1,0,-21,-16,3,nt,nt
Cc1ccc(OCCN2CCOCC2)c(Br)c1,0,64*,-13,2,-4,-1
O=C(OCC(=O)c1ccc([N+](=O)[O-])cc1)C(=O)OCC(=O)c1ccc([N+](=O)[O-])cc1,-1,61*,3,0,8,29
OC(c1cccnc1)c1ccc2c(c1)CN(Cc1ccccc1Cl)CCO2 (configuration not stated),0,-3,0,1,nt,nt
O=C1OC(c2cc([N+](=O)[O-])ccc2Cl)=N/C1=C\c1ccc(Cl)c(Cl)c1,0,-12,3,0,nt,nt
Nc1c(C(=O)Nc2ccc(F)c(F)c2)nnn1Cc1ccc(Br)cc1F,0,-22,-8,0,nt,nt
CCOc1ccccc1CN1CCC(C(=O)NCCN2CCOCC2)CC1,0,52*,1,0,4,16
CCOc1ccccc1N1CCN(C(=O)C2CCNCC2)CC1,0,58*,6,0,11,13
CC1(C)CC(=O)C2=C(C1)NC(=O)CC2c1ccc(C(C)(C)C)cc1 (configuration not stated),0,70*,8,0,-5,-1
O=C(O)c1cccc(Nc2ccc([N+](=O)[O-])cc2[N+](=O)[O-])c1,0,-15,5,-1,nt,nt
COc1cccc(NC(=O)CN(C)CC(=O)Nc2ccc(C)c(F)c2)c1,0,91*,3,1,10,20
CC(=O)N/N=C(\C)CC(=O)Nc1ccc2c(c1)OCCO2,0,-1,-2,0,nt,nt
Cc1nnc(SCC(=O)Nc2ccc(Cl)c([N+](=O)[O-])c2)s1,0,-3,14,-1,nt,nt
CC(C)(C)c1cc(Cl)ccc1OCCn1ccnc1,1,74*,-3,0,5,11
SMILES,FBW7 activator,MITF inh,TEAD-YAP block,GPR151 activ,MITF confirm,AS interf ctr
CSc1ccc(CN2CCN(CC3CC4C=CC3C4)CC2)cc1 (configuration not stated),0,62*,1,0,-3,4
Cc1[nH]nc2c1C(c1cccc([N+](=O)[O-])c1)NC2=O (configuration not stated),1,15,-5,-1,nt,nt
CCN(CC)CCN(C)Cc1ccc(NC(C)=O)cc1,0,64*,5,1,-7,-2
Cc1cccc(NC(=O)CC(C)(C)C)c1C,0,2,-4,0,nt,nt
COc1cccc(C(=O)NNC(=O)C(=O)NCCO)c1,1,61*,5,1,-6,3
CS(=O)(=O)N1CCN(c2ccc(-c3ccccn3)nn2)CC1,-1,87*,-25,-3,107*,101*

# Source: PubChem BioAssay
